# Laboratory results taken from PubChem BioAssay (NCI).
# “And” between values parts separate entries of the source, which are not always exact repeats. Equal values may be shown once. Compounds without any hit were thinned out: in the full panel of roughly 79,000, 15% have a hit. Some compounds were tested as several samples or in several runs, with calls that do not always agree. The source made the active and inactive calls. Rule as the data show it: active = growth inhibition above about 70%; inactive = the rest.
# Test: NCI Yeast Anticancer Drug Screen. Data for the mec2-1 strain (AID 157)
# Conditions: S. cerevisiae mec2-1 strain, stronger effect = higher value
# Procedure: Growth inhibition of yeast strains with defined genetic alterations is measured as a screen for potential anti-cancer activity. Selected strains with alterations in DNA damage repair or cell cycle control were exposed to compounds and growth inhibition was measured relative to vehicle treated controls. The strain used in this assay is mec2-1
# [1] = at 5.0 µM (retest, dose inferred, filed as 0.5)
# [2] = at 50.0 µM (retest, dose inferred, filed as 5.0)
Structure (SMILES),growth inhibition [1],growth inhibition [2],growth inhibition (at 50.0 µM)
CCC(C)(C)c1cc(O)c(C(C)(C)CC)cc1O,3% (inactive),67% (inactive),-22.4% (inactive) and 93.3% (active)
CCOc1ccc2ccccc2c1C(Cc1ccc(Cl)cc1)NCCO (configuration not stated),-2% (inactive),6% (inactive),93.5% (active)
CCN(CC)c1ccc(C(=C2C=CC(=[N+](CC)CC)C=C2)c2ccc(N(CC)CC)cc2)cc1,98% (active),92% (active),73% (active)
NC(CC(=O)O)C(=O)O (configuration not stated),-10% (inactive),-3% (inactive),-7.85% (inactive) and 99.6% (active) and 9.7% (inactive)
O=C(O)CCN1c2ccccc2Sc2ccccc21,-22% (inactive) and -12% (inactive),40% (inactive) and 48% (inactive),13.3% (inactive) and 52% (inactive)
CCCCCCCCCCCCOS(=O)(=O)O,-12% (inactive),2% (inactive),-36.6% (inactive) and 98.2% (active) and 32.4% (inactive)
CCN(CC)CCNc1n[n+]([O-])c2cc([N+](=O)[O-])ccc2[n+]1[O-],5% (inactive),48% (inactive),58.8% (inactive) and 52.6% (inactive)
OC1CN(Cc2ccccc2)C[C@@H]1O (some centres not stated),11% (inactive),99% (active),-7.9% (inactive)
CC(O)CN1CCN(CC(C)O)CC1.[I][Pt+2][I] (configuration not stated),-295% (inactive),11% (inactive),37.2% (inactive)
Cc1nc2c(Br)cc(Br)cc2c(=O)n1-c1ccccc1NC1OC(CO)C(O)C(O)C1O (configuration not stated),5% (inactive),32% (inactive),-33.6% (inactive) and 17.9% (inactive)
COc1cc(O)c2c(c1)C(=O)c1cc3c(c(O)c1C2=O)C(OC1OC(C)C(OC)C(O)C1OC)C(OC)C(C)(O)C3=O (configuration not stated),24% (inactive),98% (active),99.2% (active) and 93% (active)
CCCC1CCC(=C2C(=O)CCC2=O)O1 (configuration not stated),2% (inactive),19% (inactive),-8.75% (inactive) and 92.2% (active)
COC(=O)[C@]1(C)CCC[C@]2(C)c3ccc(C(C)C)cc3CC[C@@H]12,6% (inactive),97% (active),3.05% (inactive) and 99.1% (active)
O=C1C(=Cc2c[nH]c3ccccc23)C(=O)c2ccccc21,-24% (inactive),96% (active),-6.4% (inactive) and 69.5% (inactive)
